± gives the standard deviation.
test system: MILI (PIWIL2) piRISC loaded with L1MC piRNA (26 nt); assay: pre-steady-state target cleavage rate (min^-1); guide: L1MC piRNA 5'p-UAACUAAAUACUAUGCAAGCUGUAGG; MIWI and MILI are mouse PIWI proteins and EfPiwi is from a freshwater sponge; tags in brackets are library labels; higher = faster piRNA-guided slicing of the target; conditions: auxiliary factor: 500 nM mouse GTSF1
Method in brief: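 For Cleave-'n-Seq, a transcribed, DNA-blocked target RNA library […] met 1 nM active affinity-purified piRISC with one synthetic guide at 33 °C for 0–8 or 0–960 min in HEPES–potassium acetate buffer, with or without 500 nM GTSF1 partner protein. Uncleaved targets were sequenced and normalised to depth and weakly complementary targets, with three trials pooled and k3 capped at 0.0001 min^-1. A burst-and-steady-state fit supplied the pre-steady-state cleavage rate.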
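Further: 1 nM active piRISC with 0.1 nM target library at 33 °C single turnover.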

Point of comparison: UCCUGGAACAGCUUGCAUAGUAUUUAGGUA, “pre-steady-state target cleavage rate” value 0.0622 ± 0.017. Against it:
- UCCUGGAUGUCGAUGCUUAGUAUUUUGUUA — lower, 0.0154 ± 0.0056
- UCCUGGAUGUGCUUGCAUAGUAUAAUGUUA — within error, 0.081 ± 0.022
- UCCUGGAUCAGCUUGCAUAGUAUUAACAAA — within error, 0.0885 ± 0.022
- UCCUGGAUGUCGAAGCAUAGUAUUUAUGUUA — lower, 0.022 ± 0.0065
- UCCUGGAUGAGCUUGCCAUAGUAUUUAGUUA — within error, 0.0808 ± 0.016
- UCCUGGAUGUCGAUGCAUAGUAUAUAGUAA — within error, 0.063 ± 0.013
- UCCUGGAUGUCGUUGCAUAGUAUUUAGGUUA — higher, 0.152 ± 0.033

same assay, conditions: auxiliary factor: none (no GTSF1)

Point of comparison: UCCUGGAUCAGCUUGCAUAGGUAUUUAGUUA, “pre-steady-state target cleavage rate” value 0.00357 ± 0.0027. Against it:
- UCCUGGAUGUCGAACGUUAGUAUUUCGUUA — lower, < 0.0001
- UCCUGGAUGUCGUUGCAUAGUUAAUAGUUA — within error, 0.00434 ± 0.0022
- UCCUGGAUGUCGAACCAUAGUAUUUAGUGUA — lower, < 0.0001
- UCCUGGAUGUCGAACCAUACGUAUUUAGUUA — lower, < 0.0001
- UCCUGGAUGUCGAACGUAUGUGUUUAGUUA — lower, < 0.0001
- UCCUGGAUGUCGAACGUAUGUAUUUACAAA — lower, < 0.0001
- UCCUGGAUCAGCUUGCAUUCUAUUUACAAA — lower, < 0.0001
